From PubChem BioAssay AID1159580 (chemical genetic matrix, 2015)
Values joined by “and” are separate entries in the source; they are usually repeats but may differ in a detail not shown here. Identical values can stand only once. In all, about 5,500 compounds went through this assay and about 2,000 (36%) were called active. About 18% were inconclusive and are not listed. Rule as the data show it: active = normalized growth mostly below about 0.91 (no sharp cut-off); inconclusive = no clear call, values can overlap the other calls; inactive = mostly above about 0.92. This is one part of the list.

Test: chemical genetic growth profiling, strain panel (AID 1159580);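 also: tested at 20 µM; growth read once vehicle control cultures reached saturation at 30 °C; 1 = growth at the plate median or of vehicle wells; lower values mean less growth of the strain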
Details: growth OD
[1] = S. cerevisiae deletion strains, locus YAL013W, strain DEP1, hits give low values
[2] = S. cerevisiae deletion strains, locus YBR229C, strain ROT2, hits give low values
[3] = S. cerevisiae deletion strains, locus YDL101C, strain DUN1, hits give low values
[4] = S. cerevisiae deletion strains, locus YDL134C, strain PPH21, hits give low values
[5] = S. cerevisiae deletion strains, locus YDR150W, strain NUM1, hits give low values
[6] = S. cerevisiae deletion strains, locus YEL061C, strain CIN8, hits give low values
[7] = S. cerevisiae deletion strains, locus YGR052W, strain FMP48, hits give low values
[8] = S. cerevisiae deletion strains, locus YGR078C, strain PAC10, hits give low values
[9] = S. cerevisiae deletion strains, locus YHR030C, strain SLT2, hits give low values
[10] = S. cerevisiae deletion strains, locus YHR079C, strain IRE1, hits give low values
[11] = S. cerevisiae deletion strains, locus YHR082C, strain KSP1, hits give low values
[12] = S. cerevisiae deletion strains, locus YHR087W, strain rtc3, hits give low values
[13] = S. cerevisiae deletion strains, locus YJL095W, strain BCK1, hits give low values
[14] = S. cerevisiae deletion strains, locus YJL187C, strain SWE1, hits give low values
[15] = S. cerevisiae deletion strains, locus YJR043C, strain POL32, hits give low values
[16] = S. cerevisiae deletion strains, locus YJR066W, strain TOR1, hits give low values
[17] = S. cerevisiae deletion strains, locus YJR075W, strain HOC1, hits give low values
[18] = S. cerevisiae deletion strains, locus YKL171W, strain NNK1, hits give low values
[19] = S. cerevisiae deletion strains, locus YKL190W, strain CNB1, hits give low values
[20] = S. cerevisiae deletion strains, locus YKL203C, strain TOR2, hits give low values
[21] = S. cerevisiae deletion strains, locus YLR039C, strain RIC1, hits give low values
[22] = S. cerevisiae deletion strains, locus YLR058C, strain SHM2 (second series), hits give low values
[23] = S. cerevisiae deletion strains, locus YLR085C, strain ARP6, hits give low values
[24] = S. cerevisiae deletion strains, locus YLR113W, strain HOG1, hits give low values
[25] = S. cerevisiae deletion strains, locus YLR262C, strain YPT6, hits give low values
[26] = S. cerevisiae deletion strains, locus YML094W, strain GIM5, hits give low values
[27] = S. cerevisiae deletion strains, locus YMR219W, strain ESC1, hits give low values
[28] = S. cerevisiae deletion strains, locus YMR263W, strain SAP30, hits give low values
[29] = S. cerevisiae deletion strains, locus YNL128W, strain TEP1, hits give low values
[30] = S. cerevisiae deletion strains, locus YNL153C, strain GIM3, hits give low values
[31] = S. cerevisiae deletion strains, locus YNL183C, strain NPR1, hits give low values
[32] = S. cerevisiae deletion strains, locus YNL207W, strain RIO2, hits give low values
[33] = S. cerevisiae deletion strains, locus YNL298W, strain CLA4 (second series), hits give low values
[34] = S. cerevisiae deletion strains, locus YNL322C, strain KRE1, hits give low values
[35] = S. cerevisiae deletion strains, locus YNR030W, strain Alg12, hits give low values
[36] = S. cerevisiae deletion strains, locus YOR119C, strain RIO1, hits give low values
[37] = S. cerevisiae deletion strains, locus YOR231W, strain MKK1, hits give low values
[38] = S. cerevisiae deletion strains, locus YPL055C, strain LGE1, hits give low values
[39] = S. cerevisiae deletion strains, locus YPL241C, strain CIN2, hits give low values
[40] = S. cerevisiae deletion strains, locus YPL256C, strain CLN2, hits give low values
[41] = S. cerevisiae deletion strains, locus YPR135W, strain CTF4, hits give low values
[42] = S. cerevisiae deletion strains, locus YCL061C, strain MRC1, hits give low values

Measured: normalized growth

O=[N+]([O-])c1cc(C(F)(F)F)cc([N+](=O)[O-])c1Oc1ccc(Cl)c(Cl)c1
active: [1] 0.0591 | [2] 0.062 | [3] 0.0834 | [4] 0.0454 | [5] 0.0593 | [6] 0.053 | [7] 0.12 | [8] 0.0542 | S. cerevisiae deletion strains, locus YGR229C, strain SMI1, hits give low values 0.0505 | [9] 0.0926 and 0.11 | [10] 0.11 | [11] 0.12 | [12] 0.0631 | [13] 0.12 | [14] 0.0563 | [15] 0.0569 | [16] 0.11 | [17] 0.084 | [18] 0.101 | [19] 0.0457 | [20] 0.0962 | [21] 0.0653 | [22] 0.0562 | [23] 0.0698 | [24] 0.173 | [25] 0.0617 | [26] 0.0673 | [27] 0.0518 | [28] 0.0593 | [29] 0.0548 | [30] 0.0599 | [31] 0.146 | [32] 0.108 | [33] 0.0706 | [34] 0.0592 | [35] 0.0612 | S. cerevisiae deletion strains, locus YOL006C, strain TOP1, hits give low values 0.068 | [36] 0.095 | [37] 0.113 | [38] 0.0764 | [39] 0.061 | [40] 0.135 | [41] 0.184

Cc1cc(Oc2c([N+](=O)[O-])cc(C(F)(F)F)cc2[N+](=O)[O-])c2c(Cl)ccc(C)c2n1
inactive: [42] 0.948 | [3] 0.987 | [5] 0.851 | [22] 0.951 | [24] 0.655 | [29] 0.957 | [30] 0.976 | [34] 0.948
active: [1] 0.667 | [2] 0.883 | [4] 0.887 | [6] 0.788 | [7] 0.173 | [8] 0.913 | [9] 0.271 and 0.16 | [10] 0.231 | [11] 0.27 | [12] 0.834 | [13] 0.363 | [15] 0.905 | [16] 0.29 | [17] 0.89 | [18] 0.534 | [19] 0.458 | [20] 0.459 | [21] 0.498 | [23] 0.372 | [25] 0.547 | [26] 0.805 | [27] 0.905 | [31] 0.143 | [32] 0.546 | [33] 0.668 | [35] 0.623 | [36] 0.479 | [37] 0.418 | [38] 0.44 | [39] 0.762 | [40] 0.348 | [41] 0.451

COc1ccc(Oc2ccc(C(F)(F)F)cc2[N+](=O)[O-])cc1
active: [41] 0.624
inactive: [1] 0.986 | [2] 0.96 | [42] 0.931 | [3] 0.924 | [4] 1.03 | [5] 0.886 | [6] 1.03 | [8] 0.951 | [9] 0.927 | [12] 0.993 | [14] 0.965 | [15] 0.946 | [17] 0.925 | [21] 0.901 | [22] 1.02 | [23] 0.896 | [25] 0.926 | [26] 1.06 | [27] 0.996 | [28] 0.917 | S. cerevisiae deletion strains, locus YMR307W, strain GAS1, hits give low values 0.911 | [30] 0.947 | [33] 0.987 | [34] 1.01 | [35] 0.924 | [38] 0.898 | [39] 0.952 | S. cerevisiae strains, strain wild type, hits give low values 0.978

Cc1cc(Sc2c([N+](=O)[O-])cc(C(F)(F)F)cc2[N+](=O)[O-])c(Cl)cc1Cl
inactive: S. cerevisiae deletion strains, locus YAR019C, strain CDC15, hits give low values 0.995 | S. cerevisiae deletion strains, locus YBL105C, strain PKC1, hits give low values 1 | S. cerevisiae deletion strains, locus YBR135W, strain CKS1, hits give low values 0.995 | S. cerevisiae deletion strains, locus YBR136W, strain MEC1, hits give low values 0.995 | S. cerevisiae deletion strains, locus YBR160W, strain CDC28, hits give low values 0.991 | S. cerevisiae deletion strains, locus YDL017W, strain CDC7, hits give low values 0.999 | S. cerevisiae deletion strains, locus YDL028C, strain MPS1, hits give low values 0.99 | [3] 0.995 | S. cerevisiae deletion strains, locus YDL108W, strain KIN28, hits give low values 0.995 | S. cerevisiae deletion strains, locus YDL132W, strain cdc53, hits give low values 0.99 | S. cerevisiae deletion strains, locus YDL214C, strain PRR2, hits give low values 0.98 | S. cerevisiae deletion strains, locus YDR052C, strain DBF4, hits give low values 0.993 | S. cerevisiae deletion strains, locus YDR054C, strain cdc34, hits give low values 0.99 | S. cerevisiae deletion strains, locus YDR226W, strain ADK1, hits give low values 0.978 | S. cerevisiae deletion strains, locus YDR477W, strain SNF1, hits give low values 0.959 | S. cerevisiae deletion strains, locus YER123W, strain YCK3, hits give low values 0.97 | S. cerevisiae deletion strains, locus YER133W, strain GLC7, hits give low values 0.998 | S. cerevisiae deletion strains, locus YFL009W, strain cdc4, hits give low values 0.992 | S. cerevisiae deletion strains, locus YFL029C, strain CAK1, hits give low values 1 | S. cerevisiae deletion strains, locus YFR003C, strain YPI1, hits give low values 0.997 | S. cerevisiae deletion strains, locus YFR019W, strain FAB1, hits give low values 0.964 | S. cerevisiae deletion strains, locus YFR028C, strain CDC14, hits give low values 0.996 | S. cerevisiae deletion strains, locus YGR040W, strain KSS1, hits give low values 0.964 | [7] 1.01 | S. cerevisiae deletion strains, locus YGR092W, strain DBF2, hits give low values 0.982 | [9] 0.928 | [10] 0.861 | [11] 0.988 | S. cerevisiae deletion strains, locus YHR205W, strain SCH9, hits give low values 0.911 | S. cerevisiae deletion strains, locus YIL147C, strain SLN1, hits give low values 0.996 | [13] 0.964 | S. cerevisiae deletion strains, locus YJL128C, strain PBS2, hits give low values 0.955 | S. cerevisiae deletion strains, locus YJL157C, strain FAR1, hits give low values 0.926 | S. cerevisiae deletion strains, locus YJR016C, strain ILV3, hits give low values 1 | S. cerevisiae deletion strains, locus YJR066W, strain TOR1 (second series), hits give low values 0.949 | [16] 0.961 | S. cerevisiae deletion strains, locus YKL048C, strain ELM1, hits give low values 0.987 | S. cerevisiae deletion strains, locus YKL067W, strain YNK1, hits give low values 0.994 | S. cerevisiae deletion strains, locus YKL101W, strain HSL1, hits give low values 0.995 | S. cerevisiae deletion strains, locus YKL193C, strain SDS22, hits give low values 0.999 | [20] 1 | [24] 1.02 | S. cerevisiae deletion strains, locus YLR133W, strain CKI1, hits give low values 0.96 | S. cerevisiae deletion strains, locus YLR403W, strain SFP1, hits give low values 0.931 | S. cerevisiae deletion strains, locus YML070W, strain DAK1, hits give low values 0.996 | S. cerevisiae deletion strains, locus YMR001C, strain CDC5, hits give low values 1 | S. cerevisiae deletion strains, locus YMR205C, strain PFK2 (second series), hits give low values 0.998 | S. cerevisiae deletion strains, locus YMR277W, strain FCP1, hits give low values 0.995 | S. cerevisiae deletion strains, locus YNL006W, strain LST8, hits give low values 1 | S. cerevisiae deletion strains, locus YNL020C, strain ARK1, hits give low values 0.924 | S. cerevisiae deletion strains, locus YNL161W, strain CBK1, hits give low values 0.977 | [31] 1.04 | [32] 0.991 | S. cerevisiae deletion strains, locus YNL222W, strain SSU72, hits give low values 0.991 | S. cerevisiae deletion strains, locus YNL307C, strain MCK1 (second series), hits give low values 0.974 | S. cerevisiae deletion strains, locus YOL078W, strain AVO1, hits give low values 0.995 | S. cerevisiae deletion strains, locus YOL136C, strain PFK27, hits give low values 0.926 | S. cerevisiae deletion strains, locus YOR061W, strain CKA2, hits give low values 0.967 | [36] 1.05 | [37] 0.976 | S. cerevisiae deletion strains, locus YOR329C, strain SCD5, hits give low values 0.994 | S. cerevisiae deletion strains, locus YPL031C, strain PHO85, hits give low values 0.928 | S. cerevisiae deletion strains, locus YPL153C, strain RAD53, hits give low values 0.965 | S. cerevisiae deletion strains, locus YPL204W, strain HRR25, hits give low values 0.947 | S. cerevisiae deletion strains, locus YPL209C, strain IPL1, hits give low values 0.999 | [40] 0.99 | S. cerevisiae deletion strains, locus YPR025C, strain CCL1, hits give low values 0.997 | S. cerevisiae deletion strains, locus YPR106W, strain ISR1, hits give low values 0.996 | S. cerevisiae deletion strains, locus YPR111W, strain DBF20, hits give low values 0.974 | S. cerevisiae deletion strains, strain NNK1, hits give low values 0.99 | S. cerevisiae deletion strains, strain TSCII, hits give low values 1
